The list is not random: actives were taken first. Their share in the collection is about 21%.
Pf growth 48h: Primary qHTS for delayed death inhibitors of the malarial parasite plastid, 48 hour incubation | P. falciparum luciferase growth in erythrocytes, 48 h | Potency, µM (top dose mostly 28.7 µM), without a hit: at the top dose activity change, negative = inhibition, actives largely listed as inhibitors | 5.9% of 310,000 active | AID 504832, 2011; also: potency is read from the fitted curve at half-maximal effect; % is scaled to controls: 0 for no effect and ±100 for the full control effect
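Parasite viability was followed by luminescence of a genomically integrated firefly luciferase. Cultures held 0.1% parasitemia at 2% hematocrit (final), incubated under 5% CO2 at 37 C.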
Pf growth 96h: Primary qHTS for delayed death inhibitors of the malarial parasite plastid, 96 hour incubation; Potency, µM (highest dose often 28.7 µM), for the others: at the highest dose activity change, negative = inhibition, hits mostly inhibitors; 6.9% of 320,000 active; P. falciparum luciferase reporter growth, 96 h; AID 504834, 2011; also: potency is read from the fitted curve at half-maximal effect; % is scaled to controls: 0 for no effect and ±100 for the full control effect
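Luminescence readout: decreased luciferase signal marks inhibited growth of reporter-expressing P. falciparum in infected red cells (2% hematocrit, 0.05% parasitemia final), exposed to compound two generations (96 h, 37 C, 5% CO2).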
Giardia FBPA inh: qHTS Assay for Inhibitors of Fructose-1,6-bisphosphate Aldolase from Giardia Lamblia. purified Giardia FBPA. Potency, µM (titrated, usually from 59.6 µM), for the others: at the highest dose activity, negative = inhibition, hits mostly inhibitors. 0.71% of 290,000 active. AID 2451, 2010; also: potency is read from the fitted curve at half-maximal effect; % is scaled to controls: 0 for no effect and ±100 for the full control effect; nearly all actives have a fitted effect of over 55% in size
Target sequence (A8B2U2 whole entry, looked up): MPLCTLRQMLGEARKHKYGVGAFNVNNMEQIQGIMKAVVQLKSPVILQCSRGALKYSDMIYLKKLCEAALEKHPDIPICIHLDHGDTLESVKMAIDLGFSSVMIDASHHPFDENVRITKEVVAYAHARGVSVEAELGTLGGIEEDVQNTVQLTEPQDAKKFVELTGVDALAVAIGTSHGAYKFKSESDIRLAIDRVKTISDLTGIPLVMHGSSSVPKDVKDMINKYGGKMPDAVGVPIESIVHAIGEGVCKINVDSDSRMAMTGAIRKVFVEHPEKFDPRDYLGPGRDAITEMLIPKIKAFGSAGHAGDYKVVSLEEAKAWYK
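40 nM FBPA preincubated 10 min at RT with compound (up to 57.5 uM final), then substrate plus GAPDH/TPI/NAD/arsenate coupling and diaphorase/resazurin added. Fluorescence read after 20 min at RT, 525/598 nm.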
NS1 inh: qHTS Assay for Inhibitors of Influenza NS1 Protein Function; Potency, µM (highest dose often 46.1 µM), for the others: at the highest dose activity, positive = more growth; 0.4% of 270,000 active; AID 2326, 2010; calls by dose curve; also: potency is read from the fitted curve at half-maximal effect; actives are rising curves; nearly all actives have a fitted effect of over 50% in size
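A cell-based growth assay was used: compounds that relieve NS1-induced slow growth of budding yeast raise OD600. Assay medium was yeast nitrogen base with ammonium sulphate and -URA supplement, pH 6.0, with 2% galactose.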
Shiga inhibitor: A qHTS for Small Molecule Inhibitors of Shiga Toxin; Vero cells, Shiga toxin protein synthesis inhibition reporter; AID 2315, 2010; inhibition, % at 38.7 µM; 9.2% of 290,000 active; in the data active = inhibition mostly above about 28%, no sharp cut-off; inactive = mostly below about 43%; also: 0% is about no effect
Cycloheximide cs: Cycloheximide Counterscreen for Small Molecule Inhibitors of Shiga Toxin | cell reporter, cycloheximide protein synthesis inhibition counterscreen | max response, % | 12% of 300,000 active | AID 2314, 2010; in the data active = max response mostly above about 13%, no sharp cut-off; inactive = mostly below about 14%; also: read at 38.3 µM for the half of the compounds with a filed dose; 0% is about no effect
Starred values were filed as active, the others as inactive; ? = inconclusive; . = no result shown; [ ] = another dose, or the depositor's remark. Unless noted, calls follow the shape of the dose curve; as a rule, active = well fitted curve in the direction sought with a large enough effect; inconclusive = small, poorly fitted or top-dose-only effect, or another doubt; inactive = no such curve, though single readings can be large; an effect the other way counts as inactive or inconclusive.

SMILES | Pf growth 48h | Pf growth 96h | Giardia FBPA inh | NS1 inh | Shiga inhibitor | Cycloheximide cs
COC(=O)C1CCN(C(=O)CSc2nnc(-c3ccncc3)o2)CC1 | 12.7% | 5.22µM* | 4.9% | 7.8% | -5.8 | -2.6
NS(=O)(=O)c1ccc(C(=O)Nc2ccc(-c3nc4cccnc4s3)cc2)cc1 | 40.9% | 15.9% | 4.7% | 3.8% | 69.7* | 48.2*
O=c1cc(O)c(-c2ccc(Cl)cc2)c(Cl)[nH]1 | 13.1µM* | 0.0% | 0.9% | 15.1% | 14.5 | 2.8
CNS(=O)(=O)c1ccc(NC(=O)c2ccccn2)cc1 | 146.7% | 190.5% | -3.1% | -4.5% | 22.9* | 62.8*
CCOC(=O)N1CCN(C(=O)C(NC(=O)c2ccc(C(C)(C)C)cc2)C(C)C)CC1 (centres undefined) | 9.28µM* | ? | . | . | . | .
CC(C1CC1)N(Cc1ccccc1)C(=S)Nc1ccccc1Cl (centres undefined) | ? | 11.7µM* | -3.8% | . | -13.5 | -8.1
Cc1cc(-c2c(C)[nH]n(-c3ccccc3)c2=O)n(-c2ccccc2)n1 | 5.8% | 16.2% | 17.1% | ? | -7.8 | -1.8
COc1ccc(NC(=O)N2CCC3(CC2)CCN(C(=O)c2csnn2)CC3)cc1 | . | . | -0.4% | . | . | .
COc1ccc(C(C)=O)cc1CN1C(=O)NC2(CCCCC2)C1=O | . | 1.5% | 5.5% | 21.1% | -16.2 | -0.8
Cc1ccc(C(=O)Oc2ccc(C(=O)COC(=O)C3CC(=O)N(Cc4ccco4)C3)cc2)cc1 (centres undefined) | -16.3% | ? | 4.1% | -2.0% | 68.3* | 29.1*
COc1ccccc1CN1CC(C(=O)NCCn2ccc(C)n2)CCC1=O (centres undefined) | 17.3% | ? | -17.4% | 5.4% | 2.8 | 6.2
COc1cc2c(cc1OC)[C@@]13CCN4C=C5CCO[C@H]6CC(=O)N2[C@@H]1C6[C@H]5C[C@H]43 (some centres undefined) | . | . | . | -2.6% | . | .
O=S(=O)(c1ccccc1)N1CCN(c2ncccn2)CC1 | 4.4% | . | 5.9% | -0.1% | 38.3 | -0.8
COc1cccc(/C=N/Nc2ncnc3scc(-c4ccccc4)c23)c1OC | . | ? | -10.0% | 14.9% | -5.1 | -1.4
CN1CCN(C(=O)c2ccccc2NC(=O)c2ccc(C(C)(C)C)cc2)CC1 | -9.9% | ? | . | 9.4% | 9.7 | 14.3
CN(C)c1ccc(-c2noc(C3CCN(S(=O)(=O)c4cccc(Cl)c4)CC3)n2)cc1 | ? | 0.185µM* | -0.6% | -15.2% | -8.7 | 2.7
Cc1cc(C(=O)NCc2ccccc2Br)no1 | 5.4% | . | -1.6% | -12.7% | 36.2 | 15.8*
CO[C@H]1OC[C@@]2(C)[C@@H]3C4=C(CN2C(=O)OC(C)(C)C)[C@H](C)[C@H](CO)[C@H](CO)[C@H]4CC[C@H]13 | . | . | -9.2% | . | . | .
NS(=O)(=O)c1cccc(NC(=O)CCCC2CCCCC2)c1 | 11.2% | 27.8% | 11.7% | 8.0% | 59.7* | 13.8
COc1ccc(C(=O)N/N=C/c2ccc(OC(=O)c3cccc4ccccc34)c([N+](=O)[O-])c2)cc1 | 30.2% | 9.28µM* | -12.1% | 3.8% | 16.6 | 17.0
Oc1c(C=Nc2cccnc2)sc2ccccc12 | 9.0% | -6.5% | -14.0% | -19.2% | 95.0* | 50.3*
Cc1c(OCc2ccccc2)cccc1OCc1ccccc1 | 21.7% | 16.3% | 0.8%[12.9 µM] | -8.5% | 17.6 | 21.1*
Cn1cccc1C(=O)N1CCC[C@@]2(CCN(c3ccccc3)C2)C1 | . | . | -8.9% | . | . | .
CCOc1ccc(NC(=O)CN(C)C(=O)c2ccc(NC3CC3)c([N+](=O)[O-])c2)cc1OCC | -22.8% | ? | . | . | . | .
CCN(CC)c1ccc(C(=O)OCC(=O)Nc2sccc2C#N)cc1 | 51.5% | 36.5% | 3.8% | -14.8% | 39.4* | 27.5*
SMILES | Pf growth 48h | Pf growth 96h | Giardia FBPA inh | NS1 inh | Shiga inhibitor | Cycloheximide cs
CSc1ccc(CN(C)C(=O)CNC(=O)c2sc3ccccc3c2Cl)cc1 | -0.3% | 25.3% | -6.6% | -17.0% | 9.0 | 3.7
CCC1=C(OC(=O)N(CC)CC)N2C(=O)OC(=NCCOC)[C@]2(Cc2ccccc2)[C@H]2C1=CC[C@H]1C(=O)N(C)C(=O)[C@H]12 | 10.4µM* | ? | 0.5% | 3.7% | -20.6 | -2.2
O=C1Nc2ccccc2Sc2ccccc21 | -0.8% | 4.3% | -17.7% | 3.3% | -32.0 | -4.1
O=C(CN1CCOCC1)Nc1nc2ccc(F)cc2s1 | . | 93.1% | -10.1% | -3.8% | 21.6 | 13.4
O=C(NCCN1CCOCC1)C1CC(=O)N(c2ccc(F)cc2)C1 (centres undefined) | 11.6% | -9.8% | 10.7% | -3.7% | -5.9 | -6.7
CCN(CC)CCOC(=O)c1ccc(NC(=O)CCCN2C(=O)/C(=C/c3cccs3)SC2=S)cc1 | 5.22µM* | ? | . | 9.6% | -7.1 | 9.4
COC(=O)[C@@H]1CC[C@H](C)[C@@H](c2ccc(C)cc2)N1C(=O)c1ccc(/C=N\OC[C@@H](O)[C@H]2O[C@H]3OC(C)(C)O[C@H]3[C@@H]2O)cc1 | . | . | 2.0%[12.9 µM] | . | . | .
CN1N=C(/C=C/c2ccccc2)CCC1=O | 140.5% | 139.0% | 1.0% | . | 87.7* | 28.3*
C[C@@H](NC(=O)c1nc[nH]c1C(=O)N[C@@H](Cc1ccccc1)C(=O)OCc1ccccc1)c1ccccc1 | ? | ? | -25.8% | 12.4% | 15.4 | -4.4
Cc1ccc(C)c(N(C)C(=O)CCS(=O)(=O)c2cccc3nonc23)c1 | -15.6% | 20.6% | -0.3% | -1.9% | -9.8 | -5.5
Cc1ccc(/C=C/C(=O)N2CCN(S(=O)(=O)/C=C/c3ccccc3)CC2)o1 | 3.0% | 5.86µM* | -14.6% | -0.5% | 13.2 | 1.0
CC(=O)N1CCN(c2ccc(NS(=O)(=O)c3ccc(C)cc3)cc2)CC1 | -3.1% | ? | -7.4% | -2.9% | -10.4 | -7.9
Cc1ccc(C)c(NS(=O)(=O)c2ccccc2C)c1 | 5.9% | -10.9% | . | -18.1% | -4.4 | -2.1
CCOc1ccc(C(=O)NCCn2cc(SCC(=O)Nc3cc(C)on3)c3ccccc32)cc1 | ? | . | 2.1% | -24.9% | 18.2 | 14.9*
O=C(O)CN(CC(=O)O)c1ccccc1 | . | . | . | 1.8% | . | .
O=C(CSCc1c(F)cccc1F)Nc1ccccc1 | 80.4% | ? | 12.0% | -5.9% | 115.6* | 53.6*
Cc1nccn1CC(=O)N/N=C/c1ccccc1O | -7.0% | 37.2% | 23.5% | 1.1% | 3.2 | -0.9
C=CCC1NS(=O)(=O)OCC1C(C)C (centres undefined) | 25.1% | -17.8% | -8.1% | -15.8% | -6.1 | -1.7
Cn1cnnc1Sc1ccc(C(=O)NCCC(c2ccccc2)c2ccccc2)cc1[N+](=O)[O-] | 8.28µM* | ? | -2.5% | ? | 16.6 | 0.2
CCn1c(C)nc2cc(C(=O)N/N=C/c3cccc(O)c3O)ccc21 | 10.4µM* | ? | -15.3% | -6.4% | 67.2* | 31.4*
CC(=O)Nc1ccc(NC2=CC(=O)c3ccccc3C2=O)cc1 | ? | 0.586µM* | -26.9% | 1.4% | 110.8* | 54.9*
O=C(CCCN1C(=O)/C(=C/c2ccccc2Cl)SC1=S)N1CCCC1 | ? | 9.28µM* | 20.7% | -46.1% | -0.7 | -1.5
O=C(NC(=S)Nc1ccccc1O)c1ccccc1Cl | 22.5% | -10.1%[1.15 µM] | -3.1% | -1.0% | 77.3* | 43.9*

Screening results from PubChem BioAssay.
